A selection: hits, their analogues and other compounds. The true share with any hit is near 3.2%.
AMA1-RON2 inh: qHTS for Inhibitors of AMA1-RON; Towards Development of Antimalarial Drug Lead: Primary Screen; Plasmodium falciparum AMA1 (3D7) - RON2 peptide interaction; AlphaScreen AMA1-biotinylated RON2 peptide binding; Potency, µM (top dose mostly 58.2 µM), for the others: top-dose activity change, negative = inhibition, usual class: inhibitors; 360,000 tested, 0.2% active; AID 720542, 2013;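 note: 0% = vehicle wells and -100% = peptide control; nearly all actives have a fitted effect of over 45% in size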
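AMA1 (3D7) with his tag at 25 nM final met compounds first, then biotinylated RON2 peptide at 25 nM; detection used donor plus acceptor beads, 10 µg/mL apiece, read by AlphaScreen after 30 min at room temperature.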
TbPYK inhibitor: qHTS of Trypanosoma Brucei Inhibitors; pyruvate kinase (Trypanosoma brucei), Q57TT1; TbPYK enzyme, Kinase-Glo Plus ATP luminescence, 45 min; Potency, µM (doses to about 76.8 µM), inactives show top-dose activity, negative = inhibition, hits mostly inhibitors; 410,000 tested, 0.12% active; note: nearly all actives have a fitted effect of over 50% in size
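Activity of T. brucei pyruvate kinase was followed by Kinase-Glo Plus luminescence after the enzyme reacted 45 min at room temperature with 130 uM ADP (final) and substrate. Test compounds were added before ADP at multiple concentrations.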
LmPK inh: qHTS Assay for Inhibitors of Leishmania Mexicana Pyruvate Kinase (LmPK); Q27686; purified LmPK, Kinase-Glo ATP luminescence, 1 h; Potency, µM (doses to about 57.5 µM), without a hit: at the top dose activity change, negative = inhibition, actives largely listed as inhibitors; 290,000 tested, 0.37% active
Target sequence (Q27686 whole entry, looked up): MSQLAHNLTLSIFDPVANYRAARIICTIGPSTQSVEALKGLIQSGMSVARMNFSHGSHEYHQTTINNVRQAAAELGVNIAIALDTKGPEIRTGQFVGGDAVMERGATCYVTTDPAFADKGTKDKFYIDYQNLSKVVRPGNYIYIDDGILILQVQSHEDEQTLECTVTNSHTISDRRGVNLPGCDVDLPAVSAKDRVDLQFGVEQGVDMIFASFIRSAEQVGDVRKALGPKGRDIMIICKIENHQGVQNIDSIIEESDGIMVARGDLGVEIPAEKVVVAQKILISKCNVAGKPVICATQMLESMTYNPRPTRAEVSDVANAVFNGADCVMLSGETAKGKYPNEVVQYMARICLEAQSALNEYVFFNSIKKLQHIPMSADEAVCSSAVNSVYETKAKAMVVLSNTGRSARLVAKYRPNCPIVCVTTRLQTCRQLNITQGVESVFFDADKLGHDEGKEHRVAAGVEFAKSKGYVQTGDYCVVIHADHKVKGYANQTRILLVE
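In 50 mM imidazole pH 7.2 with 7 mM MgCl2, LmPK (0.1 nM) turned over PEP (0.5 mM) and ADP (0.1 mM) for 1 h at room temperature. Luciferase read-out of ATP.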
RE007 growth inh: qHTS Assay for Inhibitors of the HIV-1 protein Vpr. S. pombe RE007 Vpr strain, BacTiter-Glo ATP luminescence, 24 h. Potency, µM (doses to about 92.2 µM), for the others: at the top dose activity change, negative = less growth, most hits filed as inhibitors. 360,000 tested, 0.21% active; active = well fitted falling curve with a large enough effect; inconclusive = small, poorly fitted or top-dose-only effect; inactive = no such curve, though single readings can be large or run the other way; note: nearly all actives have a fitted effect of over 50% in size
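Fission yeast RE007 carrying one integrated HIV-1 vpr copy, seeded at OD 0.01 in PMG+AL medium with 23 nL pinned compound. Grown 24 h at 30 degrees; viability read by BacTiter-Glo luminescence after 5 min.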
Sm TGR block: qHTS Assay for the Inhibitors of Schistosoma Mansoni Peroxiredoxins. Schistosoma mansoni thioredoxin glutathione reductase (TGR), Q962Y6. purified TGR, DTNB reduction, TNB absorbance 405 nm. Potency, µM (series often up to 114 µM), without a hit: at the top dose activity change, negative = inhibition, most hits filed as inhibitors. 360,000 tested, 3% active; note: nearly all actives have a fitted effect of over 60% in size
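TGR 20 nM + NADPH 100 uM (dispensed conc.), cpd preinc 15 min RT; start with NADPH (500 uM addition) then DTNB (15 mM addition). Kinetic TNB absorbance, 405 nm filter. Four-parameter Hill fit across titration.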
* = called active by the depositor; ? = inconclusive; / = no result shown; [ ] = dose if it differs, or a comment. Unless noted, calls come from the whole dose curve; as a rule, active = well fitted curve in the direction sought with a large enough effect; inconclusive = small, poorly fitted or top-dose-only effect, or another doubt; inactive = no such curve, though single readings can be large; an effect the other way counts as inactive or inconclusive. Unless noted, % is set by controls: 0 for no effect and ±100 for the full control effect; potency is the fitted concentration of half-maximal effect.

SMILES	AMA1-RON2 inh	TbPYK inhibitor	LmPK inh	RE007 growth inh	Sm TGR block
Cc1ccnc2nc(C(=O)Nc3ccc4c(c3)OCO4)nn12	-7%	-21%	16µM*	-10%	-9%
COc1ccc(C2C3=C(CC(c4ccco4)CC3=O)Nc3ccccc3N2C(C)=O)cc1 (centres undefined)	1%	-2%	2%	9%	15%
O=S(=O)(c1ccccc1)N1CCC2(CC1)CN(c1ncccn1)C2	/	1%	/	/	/
COc1ccccc1N1CCN(CCCC(=O)c2ccc(F)cc2)CC1	3%	-2%	6%	9%[18.4 µM]	-1%
O=C(O)c1ccc2cccnc2n1	14%	-6%	-1%	9%	32µM*
COc1cc(C(=O)N2CCC(c3nc4ccccc4o3)CC2)cc(OC)c1OC	/	-2%	/	/	4%
COc1ccc(N2C(=O)CC(N3CCC(O)(c4ccc(Br)cc4)CC3)C2=O)cc1 (centres undefined)	13%	2%	-1%	32µM*	?
O=C1CC(Sc2cccs2)C(=O)N1c1ccccc1 (centres undefined)	3%	-5%	1%	?	6.3µM*
Cc1ccc(C2C=C(c3ccccc3)Nc3nc(NS(=O)(=O)c4ccccc4)nn32)cc1 (centres undefined)	/	-6%	/	/	35µM*
Cc1cc2nc(-c3ccc[nH]c3=O)n(Cc3ccc(F)cc3)c2cc1C	16%	6%	-1%	9%	0%
CCOC(=O)CSc1nc2cc3c(cc2c(=O)n1CCCC(=O)NCc1ccc2c(c1)OCO2)OCO3	/	1%	/	/	1%
C=CCOC(=O)C1=C[C@@H](c2ccc3c(c2)OCO3)C[C@@H](OCc2ccc(CO)cc2)O1	-11%	0%	1%	-8%	40µM*
CC(=O)Nc1ccc(NC(=O)CSc2ccc(-c3ccco3)nn2)cc1	-8%	-28%	0%	18%	8.9µM*
O=C(CSc1nnc(CNC(=O)c2c(F)cccc2Cl)o1)Nc1ccccc1F	/	-3%	/	/	1%
COc1ccc2c(c1)c1c(c(=O)n(-c3ccc(OC)c(OC)c3)c(=O)n1CC(=O)N1CCCC1)n2C	/	4%	/	/	-7%
COc1ccccc1N1CCN(C(=O)Cn2ncc3ccsc3c2=O)CC1	/	-14%	/	/	13%
C#CCNC(=O)C1=C[C@H](c2ccc(C(F)(F)F)cc2)C[C@H](OCc2ccc(CO)cc2)O1	6%	-9%	12%	-8%	40µM*
O=C(CCSc1ccc(Cl)cc1)c1ccco1	18%	-2%	1%	-14%	1µM*
CCCCOCc1cc(CN2CCN(c3cccc(Cl)c3)CC2)c(O)c2ncccc12	/	-1%	/	/	-8%
O=S(=O)(NCC(c1ccco1)S(=O)(=O)c1ccccc1)c1cc(F)ccc1F (centres undefined)	/	5%	/	/	7.1µM*
CCOc1cc(/C=N/NC(=O)c2cc(C)n(-c3ccc(F)cc3)c2C)ccc1O	48%	-9%	4%	-2%	56µM*
Cc1ccc(C(=O)CSC2=C(C#N)C(c3ccco3)C3=C(CCCC3=O)N2)cc1 (centres undefined)	-19%	-11%	0%	-15%	?
Cc1ccccc1C(=O)Nc1ccc(C(=O)N2CCCC(O)c3cc(Cl)ccc32)c(C)c1 (centres undefined)	/	-3%	/	/	/
Cc1n[nH]c(=S)c2nn(-c3cccc(Cl)c3)c(C)c12	/	/	7%	/	79µM*
COC1=C(Nc2ccc(O)cc2)C(=O)c2ccccc2C1=O	?	-20%	-20%	-28%	?
c1ccc(-c2noc(-c3ccc4ccccc4c3)n2)nc1	8%	-18%	6.3µM*	?	-3%
CCCCOc1ccc(C(=O)Nc2cccc(C)n2)cc1	20%	-11%	?	-23%	-15%
COc1ccccc1CCNC(=O)C(=O)NCC(c1cccs1)S(=O)(=O)c1ccccc1 (centres undefined)	/	0%	/	/	-15%
c1ccc2[nH]c(-c3ccc4c(c3)OCO4)nc2c1	-14%	?	/	40µM*	/

Screening data: PubChem, National Center for Advancing Translational Sciences (NCATS)
